Bioassay records: PubChem, Broad Institute
Compounds with a hit are over-represented: about 2.2% of the library has one in this group of screens.
LGR2 inh = inhibitors of bursicon-induced Drosophila LGR2 receptor cAMP signaling. HEK293 LGR2, CRE-luciferase, bursicon-stimulated, 4 h. inhibition, % at 9.99 µM. 0.35% of 380,000 active. AID 720647;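 active means drop in luminescence signal, shown as inhibition above about 50% in the replicate tests, limit read from the data, passing the limit was not always enough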;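 further: agonist challenge used bursicon conditioned medium at about half maximal strength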
Shn3 inh set2 = Schnurri-3 reporter inhibition in Clone20 osteoblasts. inhibition, % at 12.5 µM. AID 588674. 0.52% of 360,000 active. Clone20 osteoblast Shn3 3'UTR firefly luciferase, 24 h;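 active means mean inhibition of at least 75% with every replicate also reaching 75%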;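 further: 0% = median of neutral control wells and 100% = pilot-screen positive control compound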
PAX8 inh HTS = PAX8 transcriptional activity inhibition. RMG-I TPO-luciferase reporter, SteadyGlo, 24 h. 1.2% of 360,000 active. AID 652154. inhibition, % at 12.6 µM;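 active means mean replicate inhibition at least 60% with every replicate also reaching 60%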;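 further: luciferase light reporting Pax8 driven TPO promoter activity; plate controls were median of neutral control wells for no effect and mitoxantrone controls for full effect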
LMP1 NFkB inh = inhibitors of Epstein-Barr LMP1-induced NF-kappaB reporter | LMP1-induced NF-kappaB luciferase reporter cells, luminescence | inhibition, % at 12.5 µM | 0.69% of 350,000 active | AID 504558; in the data active means inhibition above about 41%;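 further: 0% = neutral control wells and 100% = reference inhibitor control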
EWS-Fli block = EWS/Fli transcriptional activity inhibition | AID 651661 | A673 NR0B1-luciferase reporter, viability-normalised | 0.67% of 350,000 active | inhibition, % at 12.6 µM;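 active means mean inhibition of at least 50% after viability correction, with every replicate also passing that limit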;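 further: firefly luciferase signal divided by Alamar Blue viability fluorescence both relative to DMSO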
MITF TRPM1 inh = MITF TRPM1 promoter inhibition in SK-MEL-5 cells. SK-MEL-5 TRPM1 promoter luciferase, 24 h. inhibition, % at 12.5 µM. AID 488899. 0.83% of 330,000 active;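 active means mean inhibition across replicates of 60% or more, whatever share of single replicates reaches that level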
The depositor's hits bear a star; . = no result given.

SMILES	LGR2 inh	Shn3 inh set2	PAX8 inh HTS	LMP1 NFkB inh	EWS-Fli block	MITF TRPM1 inh
COc1ccc(S(=O)(=O)Nc2ccc3c(c2)C(=O)N([C@@H](C)CO)C[C@@H](C)[C@@H](CN(C)C(=O)Nc2ccc(F)cc2)O3)cc1	17	.	14	.	-5	.
COc1ccc2c(c1)C(CC(C)=O)N(c1ccc(-c3cccs3)cc1)C(c1ccsc1)=C2 (configuration not stated)	-29	.	64*	.	18	.
COc1cc2c(cc1OC)C(C1C(=O)CC(C)(C)CC1=O)N(C(=O)CCl)CC2 (configuration not stated)	-3	1	5	6	-2	0
COc1ccc2c3c([nH]c2c1)[C@H](CO)N(C(=O)c1ccc(F)cc1)CC31CCN(C)CC1	-11	.	.	.	24	.
CC(=O)Nc1nc(-c2ccc3c(c2)CC(C)N3C(=O)C2CC2)c(C)s1 (configuration not stated)	-7	-108	-7	79*	-15	-7
C[C@@H]1CN([C@H](C)CO)C(=O)c2cccc(NC(=O)c3ccc(-c4nccs4)cc3)c2O[C@H]1CN(C)C(=O)Nc1cccc2ccccc12	2	.	-13	.	7	.
Cc1nnc(N2CCCC(C(=O)NCc3cccc(F)c3)C2)c2nn(-c3ccccc3)c(C)c12 (configuration not stated)	16	47	65*	7	.	30
CCOC(=O)c1c(C)[nH]c(C)c1C(=O)COC(=O)/C=C/c1ccccc1[N+](=O)[O-]	-13	22	25	7	21	15
COc1cc(N)c(Br)cc1C(=O)O	6	-7	0	2	8	-11
O=C(CCN1CCCCC1)NCC[C@H]1CC[C@H](NC(=O)C2CC2)[C@@H](CO)O1	13	.	6	.	5	.
O=C(C[C@H]1CC[C@H]2[C@@H](COC[C@H](O)CN2Cc2cccc(C(F)(F)F)c2)O1)NCCc1ccccc1	0	.	10	.	10	.
O=c1cc(-c2ccccc2Cl)oc2cccc(O)c12	.	-55	-35	10	-35	7
Cc1ccc(S(=O)(=O)N(C)C[C@H]2Oc3ccc(NC(=O)Cn4cnnn4)cc3CC(=O)N([C@@H](C)CO)C[C@H]2C)cc1	-14	.	-9	.	-2	.
COc1cccc(NC(=O)Nc2cccc(C(=O)O)c2)c1	97*	47	80*	61*	75*	81*
CN(C)CCCNC(=S)NCC(c1ccc(Cl)cc1Cl)c1c[nH]c2ccccc12 (configuration not stated)	-2	5	29	-41	62*	46
CCCNC(=O)C[C@@H]1CC[C@@H]2[C@@H](COc3ccc(NC(=O)c4cccc(F)c4)cc3C(=O)N2C)O1	14	.	-8	.	1	.
C[C@H]1CN([C@@H](C)CO)C(=O)c2c(c3ccccc3n2C)-c2ccccc2CO[C@@H]1CN(C)C(=O)CCC(F)(F)F	7	.	65*	.	24	.
NS(=O)(=O)c1ccc2c(c1)C(=NO)c1cc(S(N)(=O)=O)ccc1-2	13	19	-5	-16	-12	12
CCOC(=O)c1c(NC(=O)C(NCCN(C)C)c2ccccc2)sc2c1CCCC2 (configuration not stated)	3	-8	38	-9	59*	76*
CC(=O)N1Cc2cc(C(=O)NCC(F)(F)F)nc(-c3cccc(-c4cccnc4)c3)c2[C@@H]1CCO	5	.	13	.	59*	.
CCCCCCCN1C(Nc2ccccc2)=NC[C@@H]1Cc1ccccc1	44	86*	1	2	20	-7
CC(=O)Nc1cccc(-c2ccnc3c2CC(C(=O)NCCc2ccccc2)O3)c1 (configuration not stated)	-7	0	43	.	55*	.
CCCc1cn(CC[C@H]2CC[C@@H](NS(=O)(=O)c3ccc(-c4ccccc4)cc3)[C@H](CO)O2)nn1	-28	.	6	.	16	.
COc1ccc2c3c(n(C)c2c1)[C@@H](CO)N(C(=O)C1CC1)CC31CCN(Cc2cccc(F)c2)CC1	4	.	35	.	5	.
CC(C)C[C@@H](CO)N(Cc1ccccc1)S(=O)(=O)N(Cc1ccccc1)[C@@H](CO)CC(C)C	.	90*	.	-9	.	13
SMILES	LGR2 inh	Shn3 inh set2	PAX8 inh HTS	LMP1 NFkB inh	EWS-Fli block	MITF TRPM1 inh
CCn1cc(C2Nc3ccccc3C(=O)N2O)c(C)n1 (configuration not stated)	-22	-12	.	47*	.	-29
CC1CC(C)CN(C(=O)c2ccc(NC(=O)c3ccc(=O)[nH]c3)cc2)C1 (configuration not stated)	-2	0	0	0	2	.
COc1cccc(/C=N\NC(=O)c2ccc(C)nc2)c1	-2	-29	-25	86*	-14	0
C[C@@H]1CCCCO[C@@H](CN(C)Cc2ccccc2)[C@@H](C)CN([C@@H](C)CO)C(=O)c2cc(NC(=O)Nc3ccc(C(F)(F)F)cc3)ccc2O1	4	.	52	.	-16	.
C=CCn1c(SCC(=O)c2[nH]c(C)c(C(=O)OCC)c2C)nc2scc(-c3ccc(OC)c(OC)c3)c2c1=O	-2	80	22	-1	.	102*
O=C(c1ccccc1F)N1CCN(c2ccc([N+](=O)[O-])c(NCc3cccnc3)c2)CC1	14	16	7	.	-14	.
